The results in this text go back to PubChem BioAssay AID463173 (ICCB-Longwood Screening Facility, Harvard Medical School, 2010).

Screen size: about 52,000 compounds; about 4,300 (8.3%) were called active. Only a selection was taken, and actives are over-represented in it overall. Unmarked numbers belong to inactive results. No stated cut-off is given here; in the data, active means survival mostly below about 52% (no sharp cut-off); inactive means mostly above about 56%.

This assay relates to DeltatarO mutant. Nature of the assay: growth inhibition of S. aureus wild type versus tarO mutant, primary screen, teichoic acid synthesis inhibitors, RN4220, OD600 (AID 463173). To be noted: OD600, 18 h, stronger effect = lower value, screened at 18.75 µg/mL (by protocol).
Regarding `Cc1ccc(C)c(CN2C(=O)C(=O)c3ccccc32)c1`, the survival was 92%. With `CNC(=O)c1ccc(NC(=O)COc2ccc(-c3nn(C)c(=O)c4ccccc34)cc2)cc1`, the survival was 62% (active).

As for `COc1ccc(-c2cc(C(F)(F)F)nc(SCCC(=O)Nc3ccc(NC(C)=O)cc3)n2)cc1`, the survival was 61%. In the case of `CCOc1ccccc1NC(=O)C(CC)n1c(C(=O)OC)cc2occc21` (configuration not stated), the survival is -4% (active). On to `COc1cccc(C(=O)NC(=S)NCc2ccco2)c1`, for which the survival is 93%. With `COCCCN1C(=O)c2oc3ccccc3c(=O)c2C12C(=O)N(C)c1ccccc12` (configuration not stated), the survival is 64%. With `CCCOC(=O)CSc1ncnc2sc3c(c12)CCC(C)C3` (configuration not stated) the figure was 7% (active).

Turning to `COc1cc(NC(=O)C2CCN(c3cnc4ccccc4n3)CC2)cc(OC)c1OC`, the survival is -5% (active).

Turning to `COc1ccc(N2CCN(c3cc(C)nc4nc(-c5ccc(C)cc5)nn34)CC2)cc1`, the survival is 53%. Turning to `Cc1c(C(=O)Nc2ccccc2)sc2nc(-c3cc4cc(Cl)ccc4oc3=O)[nH]c(=O)c12`, the survival is 45% (active). With `Cc1ccc(OC(=O)c2cccnc2)cc1`, the survival is 97%. Then `CCCCN(CCCC)c1ncnc2c1cnn2-c1cccc(C)c1`, with 74%. For the compound `O=C(C1CC2c3ccccc3C1c1ccccc12)N1CCOCC1` (configuration not stated), the survival was 86%. `Cc1nnc(N2CCCC(C(=O)NCCc3ccccc3)C2)c2nn(-c3ccccc3)c(C)c12` (configuration not stated): the survival was 94%. With `Cn1c(SCc2ccc(F)cc2)nc2ccc(C(=O)NCc3ccccc3)cc21` the figure was 49%; with `CC(C(=O)NCc1ccccc1)n1ccc2cc(S(=O)(=O)N3CCCC3)ccc21` (configuration not stated), 20% (active); with `COc1ccc(CCNC(=O)c2c(O)nc3ccccn3c2=O)cc1`, 81%. Then `COC(=O)c1ccccc1NC(=O)Cc1noc2ccc(C)cc12`, with 39% (active).

On to `CCOC(=O)c1ccc(NC(=O)Cn2nc(SC)c(S(=O)(=O)c3ccc(Cl)cc3)c2N)cc1`, for which the survival was 99%. For `Cc1ccc(-c2nnc(SCc3ccccc3C#N)o2)cc1`, the survival is 69%. Then `O=C(Nc1ccc(F)cc1Cl)n1ncc2cc(Cl)ccc21`, with 13% (active); and `CCNC(=O)c1cnc2sc(N3CCCCCC3)nn2c1=O`, with 81%; and `COc1cc2ccccc2cc1C(=O)Nc1ccc2oc(-c3cccc(C)c3)nc2c1`, with 25% (active).

Regarding `COc1ccc(NC(=O)c2ccc3c(SCC(=O)O)c4c(nc3c2)CCCC4)c(OC)c1`, the survival is 55%. With `CN(C)c1ccc(C(CNC(=O)c2ccccc2F)N2CCc3ccccc32)cc1` (configuration not stated) the figure was 105%; with `COc1ccc(OCc2nc3ccccc3n2Cc2ccccc2Cl)cc1`, 39% (active). In the case of `O=C(NCc1nc2ccccc2n1Cc1ccccc1Cl)c1ccccc1`, the survival was 97%. Turning to `CCOc1ccc(C(=O)N2CC(=O)Nc3ccc(F)cc3C2c2ccc(F)cc2)cc1` (configuration not stated), the survival is 148%. In the case of `Cc1ccc2c(c1)C(=O)OC(C(=O)Nc1ccc(C(=O)O)cc1)C2` (configuration not stated), the survival was 65%. `CCOc1ccccc1Nc1sc(C(=O)c2ccc(Cl)cc2)c(N)c1S(=O)(=O)c1ccccc1`: the survival is 25% (active). Regarding `CCOC(=O)c1c(C)n(CCNC(C)=O)c2cc(Br)c(OC)cc12`, the survival is 106%.

As to `CCOc1cc(C(=O)Nc2ccc3c(c2)n(C)c(=O)c(=O)n3C)cc(OCC)c1OCC`, the survival was 84%. With `Cc1ccc(NS(=O)(=O)c2c(C)nc3sc(C)cn3c2=O)c(C)c1` the figure was 83%; with `O=S1(=O)CCC(NCc2ccccc2)C1` (configuration not stated), 89%. Consider `CCc1ccc2[nH]c3nc(SCC(=O)OC(C)C)nnc3c2c1`, for which the survival is 108%. `COc1ccc(OCc2ccc(-c3nc(C#N)c(NCc4ccccc4)o3)o2)cc1`: the survival is 78%.

Turning to `N#Cc1nc(-c2ccc(COc3ccccc3)o2)oc1NCc1ccccc1`, the survival is 70%.

On to `N#Cc1ccc(CSCC(=O)NN=C2CCCC2)cc1`, for which the survival is 65%. Turning to `Cc1cccc(Nc2nnc(-c3ccc(C)c(S(=O)(=O)N4CCCCC4)c3)c3ccccc23)c1`, the survival was 104%. Turning to `O=C(Nc1cccc(C(F)(F)F)c1)c1cc(-c2ccc(Cl)cc2)on1`, the survival was 77%. With `CSc1nc2sc3c(c2c(=O)n1Cc1ccccc1)CCC(C(C)(C)C)C3` (configuration not stated) the figure was 114%; with `O=C(O)CC1CCS(=O)(=O)C1` (configuration not stated), 62%. Take `Cc1ccccc1C(=O)Nc1ccc(OCc2cc(=O)n3cccc(C)c3n2)cc1`: the survival was 88%.

As for `CC(=O)c1cccc(NC(=O)c2cc(-c3ccc4c(c3)OCCO4)on2)c1`, the survival is 45% (active).

As to `O=C(CSc1nc2c([nH]c3ccccc32)c(=O)n1-c1ccc(Cl)cc1)NC1CCCCC1`, the survival was 87%. For `COc1cccc(-n2c(=O)c3sc4ccccc4c3n(CC(=O)Nc3ccccc3C)c2=O)c1`, the survival was 74%.

In the case of `Cc1ccc(C(C)C)c(OCC(=O)Nc2ccc(-c3nc4ncccc4o3)cc2C)c1`, the survival is 54%. Take `COc1ccc(C)cc1NS(=O)(=O)c1ccc2oc(=O)c3ncn(C)c3c2c1`: the survival is 77%. With `COc1ccc(-c2nc(C(=O)Nc3ccc(C(C)=O)cc3)nn2-c2cccc(Cl)c2)cc1`, the survival is 46% (active). As to `CSc1ncc(C(=O)N2CCN(c3ccc(Cl)cc3)CC2)c(C)n1`, the survival was 106%.

Consider `CCOc1ccccc1CNC(=O)CCCN1C(=O)COc2ccc(C)cc21`, for which the survival is 93%. With `CN(C)c1ccc(-c2nc(-c3cccs3)c(-c3cccs3)[nH]2)cc1`, the survival was 47% (active). For the compound `CCOc1ccc(C(=O)Nc2c(C)nc(Nc3ccccc3)nc2Nc2ccccc2)cc1OCC`, the survival was 49% (active). For `CCS(=O)(=O)N1CCC(C(=O)NCCC(C)C)CC1`, the survival is 87%.

For the compound `CCOC(=O)c1ccc(N2C(=O)c3n[nH]c(-c4ccco4)c3C2c2ccc(OC)cc2OC)cc1` (configuration not stated), the survival was 89%. As for `CCOc1ccc2[nH]c(=O)c(CN(CC3CCCO3)C(=O)N(CC)CC)cc2c1` (configuration not stated), the survival was 98%. Then `CC1(C)CC(NC(=O)CCCC(=O)O)CC(C)(C)N1`, with 81%. In the case of `CCN(c1ccc(Cl)cc1)S(=O)(=O)c1nnc(NC(=O)C(C)C)s1`, the survival was 84%.

In the case of `Cc1ccccc1C(=O)Nc1ccc2nc(SCC(=O)N3CCc4ccccc43)sc2c1`, the survival was 106%.

For the compound `CCn1c(CNC(=O)C23CC4CC(CC(C4)C2)C3)nnc1SCC(=O)Nc1ccc(C)cc1`, the survival is 60%. `COc1ccc(-c2cc3nc(-c4ccccc4)cc(C(F)(F)F)n3n2)cc1`: the survival is 58%. Regarding `CC(=O)N/C(N)=N\c1nc(C)c2ccc(C)cc2n1`, the survival is 73%. For the compound `Cc1nc(-c2ccc(S(=O)(=O)Nc3ccc(OC(F)(F)F)cc3)cc2)co1`, the survival is 78%. As to `O=C(CNC(=O)c1ccccc1Cl)OCc1cc(=O)n2nc(C3CC3)sc2n1`, the survival was 78%. As for `O=C(NCCc1ccccc1Cl)C1CCN(c2nc3ccccc3nc2C(F)(F)F)CC1`, the survival is 37% (active).

As for `O=C1C(=O)N(C2CCN(C(=O)c3ccccc3Cl)CC2)CCN1Cc1ccc(F)cc1`, the survival is 67%. Consider `CN(CCCNC(=O)c1cc2c(Cl)nc3ccccc3c2s1)Cc1ccccc1`, for which the survival is 55%.

As for `CCCCn1cc2c(c1-c1ccccc1Br)c(=O)n(C)c(=O)n2C`, the survival was 76%. Consider `Cc1ccc(S(N)(=O)=O)cc1NC(=O)c1c(-c2c(Cl)cccc2Cl)noc1C`, for which the survival is 55% (active). Turning to `CCSc1ncc(Cl)c(C(=O)N(Cc2ccccc2Cl)C2CCS(=O)(=O)C2)n1` (configuration not stated), the survival was 83%.

With `Cc1c(Cl)cccc1-c1ccc(CNCCSc2nnnn2-c2ccccc2)o1`, the survival is 62%. With `COc1cccc(CNC(=O)c2ccc3c(=O)n4nc(Nc5ccccc5)sc4nc3c2)c1` the figure was 88%. As for `CCOC(=O)c1c(NC(=O)COc2c(C)cc(Cl)cc2Cl)sc2c1CCCC2`, the survival was 53%.

For `Cc1cccc(N2CCN(c3nc4ccccc4c4nc(-c5ccccc5)nn34)CC2)c1C`, the survival was 92%. `COc1ccc(NC(=O)c2ccco2)cc1NC(=O)c1cc(OC)c(OC)c(OC)c1`: the survival is 71%. With `C=C(C)Cn1c(SCC(=O)Nc2cccc(Cl)c2)nc2sc3c(c2c1=O)CCCC3`, the survival is 126%. With `CCOc1ccc(CNC(=O)CSc2c3c(nc4ccc(Cl)cc24)CCCC3)cc1` the figure was 70%; with `N#Cc1ccccc1CSc1nnc(-c2ccc(Br)cc2)o1`, 92%.

For the compound `CCOC(=O)c1c(NC(=O)c2cc3nc(-c4ccc(OC)cc4)cc(C(F)(F)F)n3n2)sc2c1CCC(C)C2` (configuration not stated), the survival was 95%. For the compound `Cc1oc(C(=O)O)cc1CSC(C)C(=O)O` (configuration not stated), the survival was 88%. Take `CCOc1ccccc1N1CC(c2nc3ccccc3n2CCCOc2ccccc2OC)CC1=O` (configuration not stated): the survival is 76%. For `Cc1cccc(N2CCN(C(=O)c3cn(C4CCCCC4)c(=O)c4c3c3ccccc3n4C)CC2)c1C`, the survival was 115%. As to `CCOC(=O)c1c(C)oc2nc(C)nc(NCCc3ccc(SC)cc3)c12`, the survival is 83%. With `Cc1ccc(CNC(=O)C(C)n2ccc3cc(S(=O)(=O)N4CCCC4)ccc32)cc1` (configuration not stated) the figure was 102%. Take `Cc1ccc(CSCC(=O)N2CCN(c3ccc(F)cc3)CC2)cc1`: the survival was 70%. Then `COc1ccccc1Cc1nc2ccccc2[nH]c1=O`, with 54%; and `O=C(O)c1ccc(CNCc2ccccc2Cl)s1`, with 88%.
